Out of some 400,000 compounds screened, about 2,100 (0.53%) were called active. Not shown: some 14% with an inconclusive outcome. How the calls were made is not given here. Only a selection was taken, and actives are over-represented in it overall.

Ataxin-2 (Homo sapiens), sequence (Q99700 whole entry): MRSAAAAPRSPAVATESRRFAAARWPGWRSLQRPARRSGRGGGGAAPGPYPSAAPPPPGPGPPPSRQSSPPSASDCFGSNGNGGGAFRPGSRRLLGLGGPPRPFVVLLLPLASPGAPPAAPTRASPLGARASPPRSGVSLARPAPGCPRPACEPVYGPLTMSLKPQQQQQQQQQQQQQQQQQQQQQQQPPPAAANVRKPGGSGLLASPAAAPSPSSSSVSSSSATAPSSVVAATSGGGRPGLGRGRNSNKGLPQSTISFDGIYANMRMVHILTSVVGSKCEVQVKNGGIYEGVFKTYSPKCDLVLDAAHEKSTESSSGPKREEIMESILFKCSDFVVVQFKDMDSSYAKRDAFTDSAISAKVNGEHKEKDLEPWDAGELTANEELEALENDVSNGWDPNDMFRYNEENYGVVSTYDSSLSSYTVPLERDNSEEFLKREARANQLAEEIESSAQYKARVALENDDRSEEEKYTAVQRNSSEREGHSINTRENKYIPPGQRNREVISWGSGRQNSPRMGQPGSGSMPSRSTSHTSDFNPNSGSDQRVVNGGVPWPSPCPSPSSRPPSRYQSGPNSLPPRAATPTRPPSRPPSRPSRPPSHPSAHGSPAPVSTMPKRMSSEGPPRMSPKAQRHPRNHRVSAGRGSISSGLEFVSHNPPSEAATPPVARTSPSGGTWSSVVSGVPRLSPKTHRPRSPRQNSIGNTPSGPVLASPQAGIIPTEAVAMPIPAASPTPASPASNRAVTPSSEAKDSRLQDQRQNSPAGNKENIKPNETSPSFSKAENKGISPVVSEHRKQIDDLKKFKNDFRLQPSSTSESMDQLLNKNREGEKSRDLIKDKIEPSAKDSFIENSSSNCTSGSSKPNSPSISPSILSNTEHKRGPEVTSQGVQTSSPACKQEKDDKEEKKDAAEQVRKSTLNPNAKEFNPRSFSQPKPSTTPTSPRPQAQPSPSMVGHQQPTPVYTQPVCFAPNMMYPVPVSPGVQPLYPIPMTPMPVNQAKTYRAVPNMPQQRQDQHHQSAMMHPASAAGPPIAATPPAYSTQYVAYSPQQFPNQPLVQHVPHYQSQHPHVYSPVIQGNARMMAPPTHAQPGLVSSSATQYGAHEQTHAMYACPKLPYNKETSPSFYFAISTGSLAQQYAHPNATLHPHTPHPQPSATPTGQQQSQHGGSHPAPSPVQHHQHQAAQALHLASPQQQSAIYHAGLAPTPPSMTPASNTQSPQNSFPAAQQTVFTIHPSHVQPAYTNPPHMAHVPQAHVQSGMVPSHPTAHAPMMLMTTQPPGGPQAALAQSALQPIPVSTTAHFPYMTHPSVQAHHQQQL

The assay concerns the target Ataxin-2 (Homo sapiens) (UniProt Q99700). The assay is described as follows: qHTS for Inhibitors of ATXN expression. In kind it is functional. For orientation: In qHTS, concentration-response curves come from the screen itself.
Consider `Cc1ccc2nc3c(cc(C(=O)NCCCn4ccnc4)n3C)c(=O)n2c1`, for which the Potency result was “inactive”.
`O=S(=O)(O)c1cc(O)c(N=Nc2ccc(O)cc2O)c2ccccc12`: the Potency is 22.4 µM (active).
The value for `O=C(O)c1ccc(N2C(=O)CC(SC(=NCc3ccc4c(c3)OCO4)Nc3ccc(F)cc3)C2=O)cc1` (stereo not drawn) was “inactive”; that for `Cn1nnc(NC(=S)NC(=O)c2ccc3ccccc3c2)n1` was “inactive”.
Next, `CCOC(=O)c1cc2c(=O)n3ccccc3nc2n(C(C)C)/c1=N/C(=O)C(C)(C)Oc1ccc(Cl)cc1`: “inactive”.
Consider `Cc1sc2ncnc(N/N=C/c3cccc(O)c3)c2c1C`, for which the Potency entry was “inactive”.
For the molecule `CC1=CN2C(=N)/C(=C/c3cc(Cl)c(O)c(Cl)c3)C(=O)N=C2S1`, the Potency result was “inactive”.
`C=C(C)CSc1cc(C)c(C#N)c2nc3ccccc3n12`: the Potency entry was “inactive”.
The value for `COc1cccc2[nH]c3c(O)ncnc3c12` was “inactive”; that for `Cc1ccc2[nH]c(/C(C#N)=C\c3ccc([N+](=O)[O-])o3)nc2c1` was 8.91 µM (active).
`CCN1C(=O)/C(=C2/Sc3ccccc3N2CC)S/C1=N\c1nc[nH]n1`: the Potency entry is “inactive”.
As for `CCCCN(CC)CCNC(=O)c1cc2c(-c3ccc(Cl)cc3)nn(C)c2s1`, the Potency is 39.8 µM (active).
The value for `CCCCCCCCN1C(=O)[C@H](CC(=O)NCC2CCCCC2)C[C@@]2(C(=O)OC)CCCCC=C12` was 25.1 µM (active); that for `CC(=O)C1CCC2C3CC=C4CC(SC(=N)N)CCC4(C)C3CCC12C` (stereo not drawn) was 37.7 µM (active); that for `C=C1C(=O)[C@]23C[C@H]1CC[C@H]2[C@]1(C)[C@@H](O)CC[C@@](C)(C(=O)O)[C@H]1C[C@@H]3O` was 12.6 µM (active).
With `O=C(Cc1cccc2ccccc12)Nc1cc(C(=O)O)cc(C(=O)O)c1`, the Potency entry is “inactive”.
Regarding `COc1ccc(CN2C(=O)c3cccnc3C2=O)cc1S(=O)(=O)N1CCOc2ccccc21`, the Potency result was “inactive”.
Next, `CCOC(=O)C1CCN(C(=O)c2ccc(CNS(=O)(=O)c3ccc(OC)cc3)cc2)CC1`: “inactive”.
Next, `C#CCOCCOCCOCCNc1nc(N2CCN(C(=O)CCCCCCCCCCNC(=O)[C@H](CCCCN)n3cc(C)nn3)CC2)nc(N2CCN(C(=O)CCCCCCCCCCNC(=O)[C@@H]([C@H](C)O)n3cc(C)nn3)CC2)n1`: 22.4 µM (active); `Cc1ccc(-n2c(C)cc(/C=N/NC(=O)Cn3c4ccccc4c(=O)c4ccccc43)c2C)cc1`: “inactive”; `CC1=CC(=O)C(Sc2ccc(C)cc2)=CC1=O`: “inactive”.
Next, `CC(=O)n1cc(N(C(=O)CCl)c2ccccc2)c2ccccc21`: 22.4 µM (active).
Consider `O=C(N/N=C/c1ccc([N+](=O)[O-])o1)c1cc2ccccc2o1`, for which the Potency was 10 µM (active).
